In one test the target is ATP8A2. Nature of the test: pooled miR-30 sensor sort-seq; sequence = guide strand. The settings on record: shRNA.
In turn, TTGATCTCTTGAGAGGCGCTTT showed a sensor-assay potency score (higher = more potent) of -0.359. Still for that read-out and setting: then TTGTCTCCTGTCAACACCCATA, with -1.33; and TCAATGTTCTTCAACAGCCTGG, with -0.00859; and TTCAACATAACACATTGCCTGA, with -0.505.

Regarding TTCCTGACTAACAGCTCCGTGT, the sensor-assay potency score (higher = more potent) is -0.616.

The target of a further test is ATP8B3. Described as above. The following applies: shRNA.
The sequence TTGGTCTTGTATTTCTTCCTTT yielded a sensor-assay potency score (higher = more potent) of -0.502. On the same count and under the same terms, then TTTGATGTTGCTCTTCTTGAGA, with -0.55. The same measure, in the same setting: the result for TAGAAGTTGTACTTGGCCGTGC reads 1.18. The same measure, in the same setting: then TAATTTTTGTGTCAAAACCAGC, with -1.1; and TTCTCTGACAGCAGCTCGCAGG, with -0.893.

In turn, TAGTACATCTGCACGTCCCAGT came in with a sensor-assay potency score (higher = more potent) of 0.127. The same measure, in the same setting: then TTGGTCAACAGCAACTTCTCAG, with -0.358; and TTTTTGTGTCAAAACCAGCATA, with -0.74. Still for that read-out and setting: the result for TTGACTGAGAAACCGAAGCCGA reads -0.857; that for TTTCTTGTCATTCCATTCCAGG, -1.26; that for TTCTTTGACTGAGAAACCGAAG, -1.15. The same measure, in the same setting: the result for TAAATGACCAGTCCATAGCAGG reads -1.07.

For another test, the target named is AVPR1B. The test is described as above. The settings on record: shRNA.
As for TGGTGGAATCTTCATCAGGGGC, the sensor-assay potency score (higher = more potent) is -1.82.

The sequence AAACATGCTGAGCACCTGCAGG had a sensor-assay potency score (higher = more potent) of -1.16. TTCTTGTCCCACACGGACCACA had a sensor-assay potency score (higher = more potent) of -1.03.

Consider TGACAGACAGCCAGGTAGCGGT, for which the sensor-assay potency score (higher = more potent) is -1.51.

With TTGACTTTTAGGTTTTTACAGA, the sensor-assay potency score (higher = more potent) was -0.906. The same measure, in the same setting: the result for TTCACTGTTCGGATCTTGGCCC reads 0.0628. Same read-out and setting: the result for TAGGTTTTTACAGATCTCATGG reads 0.26. On to TAGGTGGAGGCAAACATGCTGA, for which the sensor-assay potency score (higher = more potent) is -0.677. Still for that read-out and setting: then ATCAGGGGCATTCTTGTCCCAC, with -1.06; and TTGGTGGAATCTTCATCAGGGG, with -0.225; and AAGATAGCCAGGGTGGTCCAGG, with -1.04. On the same count and under the same terms, the result for TGTGTCTTGACTTTTAGGTTTT reads -1.08; that for TTAGGTTTTTACAGATCTCATG, -1.16; that for TTGAAGCCCATGTAGATCCAGG, -0.752. The sequence ATCTTCACTGTTCGGATCTTGG gave a sensor-assay potency score (higher = more potent) of -1.06. The same measure, in the same setting: then ATCTGGACACTGAAGAAGGGAG, with -1.3; and TTGGCCAGCTCCTCATCCCGGC, with -0.765; and TCTGCCAGCTCCAAGTCCCTTG, with -1.14. Still for that read-out and setting: then TTTAGGTTTTTACAGATCTCAT, with -1.13.

TTGGTGACTCTTCAGGCCTGGG registered a sensor-assay potency score (higher = more potent) of -0.954.

In turn, TTTACAGATCTCATGGCAGATG displayed a sensor-assay potency score (higher = more potent) of -1.02.

Regarding TTTTAGGTTTTTACAGATCTCA, the sensor-assay potency score (higher = more potent) was -0.253. Same read-out and setting: then TTTTTACAGATCTCATGGCAGA, with -0.895.

Values taken from the OligoGym collection.
Note: reference of the scale not given here.
